Screens (PubChem)
This is a sample that favours compounds with a hit; in the whole collection about 3.5% have one here.
GPR151 ag = activators of human GPR151, primary screen, cell-based, PathHunter beta-arrestin, luminescence | G-protein coupled receptor 151 (Homo sapiens), Q8TDV0 | PathHunter beta-arrestin GPR151 cells | activation, % at 11.2 µM | 650,000 compounds, 1% hits | AID 1508602, 2020; in the data active = activation above about 4.9%
MITF inh = MITF inhibitors, primary screen, biochemical, AlphaScreen, human | inhibition, % at 2.6 µM | AlphaScreen MITF homodimerization, bead proximity signal | 650,000 compounds, 0.91% hits | Microphthalmia-associated transcription factor (Homo sapiens), O75030; in the data active = inhibition above about 50%
Target sequence (O75030 whole entry, looked up): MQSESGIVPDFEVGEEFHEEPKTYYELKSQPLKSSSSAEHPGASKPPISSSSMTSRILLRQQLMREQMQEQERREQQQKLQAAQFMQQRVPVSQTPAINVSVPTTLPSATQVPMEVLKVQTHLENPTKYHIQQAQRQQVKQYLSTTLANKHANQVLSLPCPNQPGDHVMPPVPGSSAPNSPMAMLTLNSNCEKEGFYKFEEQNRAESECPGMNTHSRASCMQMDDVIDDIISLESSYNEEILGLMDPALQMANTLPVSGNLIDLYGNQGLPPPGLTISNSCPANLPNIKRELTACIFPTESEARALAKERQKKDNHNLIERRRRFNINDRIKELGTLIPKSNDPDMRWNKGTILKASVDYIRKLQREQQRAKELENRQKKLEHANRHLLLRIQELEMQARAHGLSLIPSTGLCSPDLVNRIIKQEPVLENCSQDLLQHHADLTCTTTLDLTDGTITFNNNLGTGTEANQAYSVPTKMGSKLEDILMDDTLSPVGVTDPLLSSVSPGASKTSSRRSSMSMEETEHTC
TEAD-YAP inh = TEAD-YAP interaction inhibition, primary screen, TEAD-YAP interaction inhibitor project, luminescence, HEK-TIYL cells | AID 1259422, 2018 | TEAD-Gal4/YAP UAS-luciferase luminescence | 640,000 compounds, 1.4% hits | inhibition, % at 9.12 µM; in the data active = inhibition above about 32%
FBW7 activator = FBW7 E3 ligase activators, primary screen, biochemical, AlphaScreen, human | F-box/WD repeat-containing protein 7 (Homo sapiens), Q969H0 | AlphaScreen FBW7–phospho-cyclin E peptide binding, activator screen | normalized activity (activation), % at 26.1 µM | 650,000 compounds, 0.13% hits; in the data active = normalized activity above about 1.9%;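 note: purified mutant Fbw7 with reduced substrate affinity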
GPR151 conf act = GPR151 activators, triplicate retest, confirmation, cell-based, PathHunter beta-arrestin, luminescence. shares compounds with GPR151 ag. GPR151 PathHunter beta-arrestin cells, 90 min; % of EA-reagent control over plate median. 6,700 tested, under 10 active. activation, % at 11.2 µM;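 active = mean percent activation across replicates above the confirmation screen cutoff of 4.91%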
GPR119 ag = GPR119 activators in beta-arrestin cells, counter-screen for GPR151 activator project, cell-based, PathHunter beta-arrestin, luminescence, triplicate | shares compounds with GPR151 ag | 90 min; 0 = compound-well median, 100 = enzyme-acceptor control | activation, % at 11.2 µM | AID 1508611, 2020 | 6,700 compounds, 0.3% hits;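 active = mean percent activation in the counterscreen above 29.09%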;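 note: counterscreen on off-target GPR119 to flag nonselective hits from the GPR151 activator screen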
Of the large screens only hits and unclear results are named; the others gave an inactive call (follow-up assays come after a bar, where shown).

Cc1ccc(OCC(=O)Nc2ccncc2)cc1C	GPR151 ag 4.9 | GPR151 conf act inactive | GPR119 ag inactive
CCN1CCN(C(c2ccc(N(C)C)cc2)c2nnnn2C(C)(C)CC)CC1 (centres undefined)	none
Cc1cc(C)cc(NC(=O)NC2CCNCC2)c1	GPR151 ag 8.2 | GPR151 conf act inactive | GPR119 ag inactive
CCCCCCCCCCCCCCCCCCOC[C@@H](O)COP(=O)(O)OCC[N+](C)(C)C	none (no result: TEAD-YAP inh, FBW7 activator)
COc1ccc(NC(=O)c2nn(-c3ccccc3OC)c(=O)c3ccccc23)cc1OC	none
Cc1cccc(CCNC(=O)NCc2noc3ccccc23)c1	GPR151 ag 14 | GPR151 conf act inactive | GPR119 ag inactive
O=C(CSc1nc2[nH]ncc2c(=O)n1-c1ccccc1)Nc1ccccc1C(F)(F)F	none
COC(=O)c1ccc(CN(c2ccccn2)S(=O)(=O)c2ccccc2)cc1	GPR151 ag 7.3 | GPR151 conf act inactive | GPR119 ag inactive
O=C(CSc1nc(=O)n(Cc2ccncc2)c2c1CCCC2)Nc1ccc(F)c(F)c1	none
Cc1cc(NC(=O)c2ccc(Br)cc2)c(C)cc1O	none
COc1cccc(CNC(=O)CCC2CCCN(C(=O)CCc3c(C)nn(C)c3C)C2)c1 (centres undefined)	none
O=[N+]([O-])c1ccc(S(=O)(=O)Nc2ccc(-c3nc4ccccc4[nH]3)cc2)cc1	none
CC1(C)Oc2ccc3ccc(=O)oc3c2/C(=C/Nc2ccccc2N)C1=O	none
COc1ccc(CCNC(=O)c2cccc(N3CCCC3CO)n2)cc1 (centres undefined)	GPR151 ag 8.7, TEAD-YAP inh 46.5 | GPR151 conf act inactive | GPR119 ag inactive
CN(C)C1C(=O)C(C(N)=O)=C(O)C2(O)C(=O)C3=C(O)c4c(O)ccc(Cl)c4C(O)C3CC12 (centres undefined)	none (no result: TEAD-YAP inh)
CCOC(=O)c1c(C)nc(Nc2nc3ccccc3o2)nc1-c1ccccc1	none
Fc1cccc(CSc2nc(Nc3ccc4c(c3)OCO4)c3ccccc3n2)c1	GPR151 ag 5.0 | GPR151 conf act inactive | GPR119 ag inactive
CC(=O)NC(c1ccc(Cl)cc1Cl)c1cc(Cl)c2cccnc2c1O (centres undefined)	none
c1cc2c(cc1OCCNC1CCCC1)CCC2	GPR151 ag 6.5 | GPR151 conf act inactive | GPR119 ag inactive
CN1C(=O)[C@H]2CN(C(=O)c3ccccc3)CCN2C(=O)[C@@H]1Cc1ccccc1	GPR151 ag 5.3 | GPR151 conf act inactive | GPR119 ag inactive
CC12C=CC(C3OCCO3)(O1)C1C(=O)N(c3ccc(Cl)cc3)C(=O)C12 (centres undefined)	GPR151 ag 6.4 | GPR151 conf act inactive | GPR119 ag inactive
COc1ccc(CNC(=O)CCc2c(C)nc3c(c(C)nn3C(C)(C)C)c2C)cc1	GPR151 ag 7.2 | GPR151 conf act inactive | GPR119 ag inactive
Cc1cc(C)cc(NC(=O)Nc2c(C)n(C)n(-c3ccccc3)c2=O)c1	none
Cc1ccc(-c2cc(C(F)(F)F)n3ncc(C(=O)NC(C)C)c3n2)cc1	GPR151 ag 5.0 | GPR151 conf act inactive | GPR119 ag inactive
CCOC(=O)N1CCC(NC(=O)c2ccc(CSCc3c(F)cccc3Cl)o2)CC1	GPR151 ag 5.3 | GPR151 conf act inactive | GPR119 ag inactive
O=C1CCCCC1Oc1cc(O)c2c(=O)cc(-c3ccccc3)oc2c1 (centres undefined)	GPR151 ag 7.0 | GPR151 conf act inactive | GPR119 ag inactive
COc1cccc(-c2nc(C3CCCN3C(=O)CC(C)CC(=O)O)n3ccccc23)c1 (centres undefined)	none
Cn1c(=O)n(C)c2cc(NS(=O)(=O)c3ccc(C(C)(C)C)cc3)ccc21	none
Cc1ccc2c(c1)-c1c(cnn1CC(=O)Nc1ccc(C)c(F)c1)CO2	none
CC1(C)CC(=O)c2c(O)cc(OCC(=O)c3ccc(N4CCCC4)cc3)cc2O1	none
CCNc1nc(OC(C(F)(F)F)C(F)(F)F)nc(N2CCCCC2)n1	GPR151 ag 6.0 | GPR151 conf act inactive | GPR119 ag inactive
O=C(CCC1CCN(C(=O)C2=CCCCC2)CC1)Nc1ccccc1	GPR151 ag 5.3 | GPR151 conf act inactive | GPR119 ag inactive
O=C(COC(=O)CCN1C(=O)c2cccc([N+](=O)[O-])c2C1=O)NCC(F)(F)F	GPR151 ag 6.0 | GPR151 conf act inactive | GPR119 ag inactive
O=C(CSc1nnc2ccc(-c3ccc(Cl)cc3)nn12)N1CCCc2ccccc21	none
Cc1ncn(-c2ccc(Nc3ncc4cccc(-c5cccc6c5ccn6C)c4n3)cc2)n1	none
Cc1ccc(S(=O)(=O)N2CCCC2CNC(=O)Nc2ccc(Cl)cc2)cc1 (centres undefined)	GPR151 ag 6.0 | GPR151 conf act inactive | GPR119 ag inactive
N#Cc1c(N)nc2c(c1-c1ccsc1)CCCC2	GPR151 ag 5.0 | GPR151 conf act inactive | GPR119 ag inactive
CC1=C(C(=O)Nc2ccc(C)cc2C)C(c2cccc(Cl)c2)NC(=O)N1 (centres undefined)	none
O=C(Nc1cc(Cl)cc(Cl)c1)C(F)C(F)(F)F (centres undefined)	none
CCOC(=O)COc1ccc(S(=O)(=O)Nc2ccc(Br)cc2F)cc1	none
Cn1cc(-c2ccc3nc(Nc4ccc(-n5cnc(N6CCOCC6)n5)cc4)ncc3c2)cn1	none
N#C/C(=C(/O)COc1ccc([N+](=O)[O-])cc1)c1nnc2n1CCCCC2	GPR151 ag 5.8 | GPR151 conf act inactive | GPR119 ag inactive
O=C(NCc1ccccc1)c1ccc(CS(=O)c2ccc(Br)cc2)o1 (centres undefined)	none
CCCOC(=O)COc1ccc2c3c(c(=O)oc2c1C)CCC3	none
COC(=O)COc1ccc(S(=O)(=O)NCCC2=CCCCC2)cc1C	GPR151 ag 30 | GPR151 conf act inactive | GPR119 ag inactive
CCc1ccc[n+](-c2[nH]c(=O)sc2/C=N/NC(N)=S)c1	none
NNC(=O)/C(=C\c1ccccc1)NC(=O)c1ccccc1	none
CC(C)CC(NC(=O)C1CCC(C)CC1)C(=O)Nc1cccnc1 (centres undefined)	GPR151 ag 7.4 | GPR151 conf act inactive | GPR119 ag inactive
CC1CCN(C(=O)Nc2ccc(F)cc2)CC1	GPR151 ag 7.2 | GPR151 conf act inactive | GPR119 ag inactive
Cc1cc(N)c2ccccc2[n+]1CCCCCCCCCCCCCC[n+]1c(C)cc(N)c2ccccc21	GPR151 ag 6.6, TEAD-YAP inh 84.3 | GPR151 conf act inactive | GPR119 ag inactive
